We go through four compounds from ChEMBL document CHEMBL1961873, “Compounds: GSK PKIS; Assays: Nanosyn kinase panel” (2012).

A word on the inhibition: it is the drop in the measured response relative to a control, in per cent.

In experiment [1] the target is Ribosomal protein S6 kinase alpha-6 (Homo sapiens) (UniProt Q9UK32). The settings on record: at 1 µM.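 Also: each value is a mean inhibition of RSK4 from a GSK PKIS panel screen.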
Experiment [2] concerns the target T1, Serine/threonine-protein kinase Sgk1 (Homo sapiens) (UniProt O00141).
T1 sequence (whole entry): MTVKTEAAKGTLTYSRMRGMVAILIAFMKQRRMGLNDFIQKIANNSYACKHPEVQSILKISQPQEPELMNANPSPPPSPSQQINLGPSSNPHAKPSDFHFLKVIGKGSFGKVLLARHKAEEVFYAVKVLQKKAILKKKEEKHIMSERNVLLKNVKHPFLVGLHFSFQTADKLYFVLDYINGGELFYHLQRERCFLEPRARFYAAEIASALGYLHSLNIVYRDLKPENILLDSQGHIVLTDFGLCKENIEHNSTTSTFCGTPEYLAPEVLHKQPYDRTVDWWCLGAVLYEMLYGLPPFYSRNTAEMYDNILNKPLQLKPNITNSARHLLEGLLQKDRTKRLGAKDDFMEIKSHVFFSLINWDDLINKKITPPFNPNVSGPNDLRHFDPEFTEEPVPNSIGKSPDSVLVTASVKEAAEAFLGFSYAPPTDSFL
The settings on record: at 0.1 µM.

In experiment [3] the target is T1, Serine/threonine-protein kinase Sgk1 (Homo sapiens). Conditions: at 1 µM.
The target of experiment [4] is T2, Serine/threonine-protein kinase Sgk2 (Homo sapiens) (UniProt Q9HBY8).
T2 sequence (whole entry): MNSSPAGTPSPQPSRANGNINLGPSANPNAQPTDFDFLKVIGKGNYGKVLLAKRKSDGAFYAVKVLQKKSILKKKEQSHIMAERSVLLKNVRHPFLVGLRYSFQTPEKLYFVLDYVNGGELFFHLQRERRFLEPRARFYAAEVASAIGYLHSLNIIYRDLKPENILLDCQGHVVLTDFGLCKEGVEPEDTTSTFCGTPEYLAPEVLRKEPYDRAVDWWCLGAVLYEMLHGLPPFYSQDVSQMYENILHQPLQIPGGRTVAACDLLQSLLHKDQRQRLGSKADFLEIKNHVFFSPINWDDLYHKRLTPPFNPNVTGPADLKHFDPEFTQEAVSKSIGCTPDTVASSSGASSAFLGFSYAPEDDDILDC
The settings on record: at 0.1 µM.

Experiment [5] addresses T2, Serine/threonine-protein kinase Sgk2 (Homo sapiens). The settings on record: at 1 µM.
For experiment [6], the target named is T3, Serine/threonine-protein kinase Sgk3 (Homo sapiens) (UniProt Q96BR1).
T3 sequence (whole entry): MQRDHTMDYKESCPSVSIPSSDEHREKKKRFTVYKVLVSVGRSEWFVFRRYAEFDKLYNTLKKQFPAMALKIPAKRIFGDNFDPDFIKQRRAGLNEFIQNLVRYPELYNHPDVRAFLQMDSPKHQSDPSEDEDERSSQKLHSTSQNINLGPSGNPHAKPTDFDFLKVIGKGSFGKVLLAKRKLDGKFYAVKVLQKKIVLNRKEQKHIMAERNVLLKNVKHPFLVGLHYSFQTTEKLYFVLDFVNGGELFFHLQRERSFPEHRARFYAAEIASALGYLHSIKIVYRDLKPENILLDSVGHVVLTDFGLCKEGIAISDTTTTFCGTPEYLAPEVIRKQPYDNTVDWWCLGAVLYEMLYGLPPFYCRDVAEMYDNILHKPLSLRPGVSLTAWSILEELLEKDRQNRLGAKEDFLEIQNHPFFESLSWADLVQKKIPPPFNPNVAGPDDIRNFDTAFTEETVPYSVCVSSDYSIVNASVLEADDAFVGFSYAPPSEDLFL
Conditions: at 0.1 µM.

Experiment [7] has as its target T3, Serine/threonine-protein kinase Sgk3 (Homo sapiens). Conditions: at 1 µM.
The target in experiment [8] is 5'-AMP-activated protein kinase catalytic subunit alpha-1 (Homo sapiens) (UniProt Q13131). The settings on record: at 0.1 µM.
Experiment [9] shares this target. The settings on record: at 1 µM.
For experiment [10], the target named is 5'-AMP-activated protein kinase catalytic subunit alpha-2 (Homo sapiens) (UniProt P54646). Conditions: at 0.1 µM.
For experiment [11] the target is unchanged. Conditions: at 1 µM.
For experiment [12], the target named is T4, NUAK family SNF1-like kinase 1 (Homo sapiens) (UniProt O60285).
T4 sequence (whole entry): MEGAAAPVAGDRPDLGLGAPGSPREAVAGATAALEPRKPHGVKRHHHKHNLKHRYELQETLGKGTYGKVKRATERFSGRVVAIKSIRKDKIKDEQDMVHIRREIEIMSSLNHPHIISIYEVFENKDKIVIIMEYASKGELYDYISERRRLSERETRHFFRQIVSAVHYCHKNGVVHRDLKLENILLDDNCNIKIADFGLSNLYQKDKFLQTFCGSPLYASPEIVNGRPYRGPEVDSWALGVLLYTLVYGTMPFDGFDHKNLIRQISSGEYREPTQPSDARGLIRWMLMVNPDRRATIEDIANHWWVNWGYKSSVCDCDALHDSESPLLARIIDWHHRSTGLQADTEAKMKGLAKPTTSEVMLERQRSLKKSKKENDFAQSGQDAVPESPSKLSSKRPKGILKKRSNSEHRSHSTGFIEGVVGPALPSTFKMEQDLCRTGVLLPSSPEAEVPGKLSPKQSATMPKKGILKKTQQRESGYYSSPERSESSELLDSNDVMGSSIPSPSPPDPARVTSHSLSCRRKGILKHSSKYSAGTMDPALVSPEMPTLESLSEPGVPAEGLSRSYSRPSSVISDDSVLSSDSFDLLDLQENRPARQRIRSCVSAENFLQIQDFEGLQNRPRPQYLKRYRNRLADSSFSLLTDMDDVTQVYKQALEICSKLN
The settings on record: at 0.1 µM.

Experiment [13] deals with T4, NUAK family SNF1-like kinase 1 (Homo sapiens). Conditions: at 1 µM.
The target in experiment [14] is T5, Serine/threonine-protein kinase BRSK1 (Homo sapiens) (UniProt Q8TDC3).
T5 sequence (whole entry): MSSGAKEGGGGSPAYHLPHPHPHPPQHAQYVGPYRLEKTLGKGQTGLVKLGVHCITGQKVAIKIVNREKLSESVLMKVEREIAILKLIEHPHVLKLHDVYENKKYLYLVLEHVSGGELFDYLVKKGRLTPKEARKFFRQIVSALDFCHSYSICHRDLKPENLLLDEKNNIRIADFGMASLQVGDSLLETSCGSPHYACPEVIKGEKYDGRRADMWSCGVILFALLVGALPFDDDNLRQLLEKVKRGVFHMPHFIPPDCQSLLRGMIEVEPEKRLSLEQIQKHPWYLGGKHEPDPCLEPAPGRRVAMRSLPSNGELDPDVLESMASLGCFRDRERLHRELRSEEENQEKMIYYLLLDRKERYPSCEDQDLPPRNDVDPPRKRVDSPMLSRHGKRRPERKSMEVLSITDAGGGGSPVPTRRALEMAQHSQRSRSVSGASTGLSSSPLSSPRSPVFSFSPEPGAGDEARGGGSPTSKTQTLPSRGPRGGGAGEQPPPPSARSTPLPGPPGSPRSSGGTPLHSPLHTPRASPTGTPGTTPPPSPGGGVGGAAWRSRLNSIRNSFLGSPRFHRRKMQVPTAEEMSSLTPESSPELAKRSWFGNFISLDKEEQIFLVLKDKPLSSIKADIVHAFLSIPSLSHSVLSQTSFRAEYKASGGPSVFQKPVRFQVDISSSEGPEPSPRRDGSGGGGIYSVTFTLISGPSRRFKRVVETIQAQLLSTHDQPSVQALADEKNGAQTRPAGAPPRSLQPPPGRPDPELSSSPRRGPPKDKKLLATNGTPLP
Conditions: at 0.1 µM.

Experiment [15] deals with T5, Serine/threonine-protein kinase BRSK1 (Homo sapiens). The settings on record: at 1 µM.
For experiment [16], the target named is T6, Serine/threonine-protein kinase BRSK2 (Homo sapiens) (UniProt Q8IWQ3).
T6 sequence (whole entry): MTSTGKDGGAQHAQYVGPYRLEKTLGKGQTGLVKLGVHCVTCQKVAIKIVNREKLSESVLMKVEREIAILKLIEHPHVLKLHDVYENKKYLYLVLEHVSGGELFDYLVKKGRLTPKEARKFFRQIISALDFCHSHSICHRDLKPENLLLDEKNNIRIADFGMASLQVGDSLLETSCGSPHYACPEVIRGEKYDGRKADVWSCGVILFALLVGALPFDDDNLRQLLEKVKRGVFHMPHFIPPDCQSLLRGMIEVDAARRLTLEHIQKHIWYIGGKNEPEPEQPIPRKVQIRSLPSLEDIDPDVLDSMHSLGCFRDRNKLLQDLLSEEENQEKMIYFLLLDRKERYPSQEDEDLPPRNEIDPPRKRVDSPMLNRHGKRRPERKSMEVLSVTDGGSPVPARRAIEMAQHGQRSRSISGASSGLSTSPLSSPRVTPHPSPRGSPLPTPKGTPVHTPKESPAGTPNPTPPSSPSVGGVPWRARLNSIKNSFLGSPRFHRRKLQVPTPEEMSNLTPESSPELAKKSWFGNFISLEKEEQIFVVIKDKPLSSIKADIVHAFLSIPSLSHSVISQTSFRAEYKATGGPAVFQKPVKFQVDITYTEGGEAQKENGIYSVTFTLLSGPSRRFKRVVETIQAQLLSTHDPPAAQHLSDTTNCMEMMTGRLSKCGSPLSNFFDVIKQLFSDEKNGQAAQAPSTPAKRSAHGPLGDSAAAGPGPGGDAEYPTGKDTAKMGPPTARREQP
Conditions: at 0.1 µM.

Experiment [17] deals with T6, Serine/threonine-protein kinase BRSK2 (Homo sapiens). Conditions: at 1 µM.
Experiment [18] addresses Calcium/calmodulin-dependent protein kinase type 1D (Homo sapiens) (UniProt Q8IU85). The settings on record: at 0.1 µM.
Experiment [19] shares this target. Conditions: at 1 µM.
Experiment [20] has as its target Calcium/calmodulin-dependent protein kinase type II subunit alpha (Homo sapiens) (UniProt Q9UQM7). The settings on record: at 0.1 µM.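 Also: reported values are averages (mean inhibition of CAMK2A).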

Chain of Calcium/calmodulin-dependent protein kinase type 1D (Homo sapiens) (Q8IU85 whole entry, looked up): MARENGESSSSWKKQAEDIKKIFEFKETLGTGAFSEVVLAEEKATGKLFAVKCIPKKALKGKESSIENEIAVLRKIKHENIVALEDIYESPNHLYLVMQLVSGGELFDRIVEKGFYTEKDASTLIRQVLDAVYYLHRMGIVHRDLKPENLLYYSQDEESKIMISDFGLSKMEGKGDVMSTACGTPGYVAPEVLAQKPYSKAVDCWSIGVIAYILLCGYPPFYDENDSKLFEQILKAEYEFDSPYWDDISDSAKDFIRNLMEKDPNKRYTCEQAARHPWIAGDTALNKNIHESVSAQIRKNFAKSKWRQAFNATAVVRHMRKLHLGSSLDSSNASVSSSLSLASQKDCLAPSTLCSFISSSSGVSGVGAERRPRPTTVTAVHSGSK
Chain of 5'-AMP-activated protein kinase catalytic subunit alpha-2 (Homo sapiens) (P54646 whole entry, looked up): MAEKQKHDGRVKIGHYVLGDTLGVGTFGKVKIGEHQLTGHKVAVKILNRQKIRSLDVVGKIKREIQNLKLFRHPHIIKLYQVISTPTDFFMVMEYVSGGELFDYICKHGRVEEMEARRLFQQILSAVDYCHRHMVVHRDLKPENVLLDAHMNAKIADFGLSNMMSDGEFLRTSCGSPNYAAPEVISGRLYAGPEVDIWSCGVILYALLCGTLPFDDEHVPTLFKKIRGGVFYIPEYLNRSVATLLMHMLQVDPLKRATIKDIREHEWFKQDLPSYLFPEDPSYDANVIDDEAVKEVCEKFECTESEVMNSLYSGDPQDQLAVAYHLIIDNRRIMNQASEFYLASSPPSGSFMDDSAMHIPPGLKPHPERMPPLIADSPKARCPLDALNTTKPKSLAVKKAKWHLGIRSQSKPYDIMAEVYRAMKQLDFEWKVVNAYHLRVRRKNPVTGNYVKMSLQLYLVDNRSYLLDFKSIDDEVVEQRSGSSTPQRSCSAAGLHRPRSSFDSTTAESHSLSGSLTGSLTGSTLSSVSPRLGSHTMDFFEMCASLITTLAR
Chain of 5'-AMP-activated protein kinase catalytic subunit alpha-1 (Homo sapiens) (Q13131 whole entry, looked up): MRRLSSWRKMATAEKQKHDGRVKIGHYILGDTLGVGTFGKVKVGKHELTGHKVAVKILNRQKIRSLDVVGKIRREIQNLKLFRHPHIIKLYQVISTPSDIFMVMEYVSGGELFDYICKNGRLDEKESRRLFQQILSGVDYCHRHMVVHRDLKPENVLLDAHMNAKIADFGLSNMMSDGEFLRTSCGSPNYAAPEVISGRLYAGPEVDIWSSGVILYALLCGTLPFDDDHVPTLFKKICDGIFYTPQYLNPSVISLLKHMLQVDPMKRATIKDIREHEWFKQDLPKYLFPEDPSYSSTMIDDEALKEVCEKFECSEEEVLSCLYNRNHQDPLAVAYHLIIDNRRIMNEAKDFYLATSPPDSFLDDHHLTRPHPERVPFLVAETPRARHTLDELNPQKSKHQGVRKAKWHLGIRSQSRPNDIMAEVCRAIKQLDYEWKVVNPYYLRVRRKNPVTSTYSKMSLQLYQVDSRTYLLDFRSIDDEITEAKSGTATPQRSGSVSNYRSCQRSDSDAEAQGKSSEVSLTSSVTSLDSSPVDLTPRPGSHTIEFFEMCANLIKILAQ
Chain of Ribosomal protein S6 kinase alpha-6 (Homo sapiens) (Q9UK32 whole entry): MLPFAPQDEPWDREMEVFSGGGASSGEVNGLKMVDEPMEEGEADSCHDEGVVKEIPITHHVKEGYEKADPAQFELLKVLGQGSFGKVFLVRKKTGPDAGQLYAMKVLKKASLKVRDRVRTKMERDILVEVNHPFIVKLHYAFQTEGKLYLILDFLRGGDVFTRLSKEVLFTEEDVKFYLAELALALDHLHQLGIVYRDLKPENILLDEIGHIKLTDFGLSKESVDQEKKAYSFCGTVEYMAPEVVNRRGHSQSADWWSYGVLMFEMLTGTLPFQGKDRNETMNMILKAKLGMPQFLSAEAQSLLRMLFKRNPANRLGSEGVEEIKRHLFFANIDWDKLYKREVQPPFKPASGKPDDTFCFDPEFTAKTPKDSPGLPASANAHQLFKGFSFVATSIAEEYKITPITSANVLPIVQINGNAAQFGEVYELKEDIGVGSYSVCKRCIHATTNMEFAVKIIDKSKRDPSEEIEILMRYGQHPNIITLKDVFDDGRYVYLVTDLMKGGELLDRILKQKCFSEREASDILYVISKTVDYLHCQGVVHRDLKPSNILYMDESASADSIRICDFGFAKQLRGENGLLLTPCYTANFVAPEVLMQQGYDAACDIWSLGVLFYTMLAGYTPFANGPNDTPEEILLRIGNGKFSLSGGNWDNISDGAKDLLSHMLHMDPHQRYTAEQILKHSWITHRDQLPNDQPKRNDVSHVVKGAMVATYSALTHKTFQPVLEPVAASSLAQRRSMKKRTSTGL
Chain of Calcium/calmodulin-dependent protein kinase type II subunit alpha (Homo sapiens) (Q9UQM7 whole entry): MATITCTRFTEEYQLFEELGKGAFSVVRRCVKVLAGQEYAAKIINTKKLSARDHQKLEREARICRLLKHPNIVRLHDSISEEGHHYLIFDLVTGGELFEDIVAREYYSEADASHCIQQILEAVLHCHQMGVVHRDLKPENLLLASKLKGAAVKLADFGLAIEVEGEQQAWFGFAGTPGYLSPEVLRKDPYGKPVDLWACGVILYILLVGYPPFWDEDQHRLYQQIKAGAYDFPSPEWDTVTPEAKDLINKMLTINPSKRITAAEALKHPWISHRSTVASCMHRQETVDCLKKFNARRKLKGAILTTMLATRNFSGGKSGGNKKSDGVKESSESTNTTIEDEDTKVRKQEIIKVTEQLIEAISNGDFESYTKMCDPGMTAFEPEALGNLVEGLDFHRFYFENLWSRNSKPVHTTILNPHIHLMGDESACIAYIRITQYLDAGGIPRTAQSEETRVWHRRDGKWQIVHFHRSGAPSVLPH

Take `Fc1ccc(-c2ncn(C3CCNCC3)c2-c2ccnc(Oc3ccccc3)n2)cc1`: the inhibition in [1] is -1.23%; in experiment [2], 0.46%; in experiment [3], 0.24%; in [4], 0.49%; in experiment [5], 2.09%; in [6] it was 0.78%. Also, the inhibition in experiment [7] is 2.18%; in [8], 2.1%; in [9], 0.47%; in experiment [10], 2.07%; in [11], -1.95%; in [12], -1.26%. Also, the inhibition in experiment [13] was 2.38%; in experiment [14], -0.19%; in experiment [15], -0.55%; in [16], 0.01%; in experiment [17] it was 2.57%; in experiment [18], -1.05%. The inhibition is 0.14% in experiment [19] and -0.23% in experiment [20].

Take `COc1cc(C=NNc2ncnc3c2cnn3Cc2ccccc2)ccc1O`: the inhibition in experiment [1] was 2.26%; in [2], -3.31%; in experiment [3] it was 3.11%; in experiment [4], -3%; in experiment [5], -2.21%; in [6], -2.5%. The inhibition was -0.29% in [7]; -1.23% in experiment [8]; -0.19% in experiment [9]; -2.17% in experiment [10]; -3.45% in experiment [11]; 7.72% in [12]. Further, the inhibition in experiment [13] is 27.6%; in experiment [14] it was -0.74%; in [15], 1.48%; in [16], 0.53%; in experiment [17], 2.95%; in experiment [18], 0.1%. Besides, the inhibition in experiment [19] is 0.78%; in experiment [20], -5%.

For `COc1cccc(-n2ncc3c(N/N=C/c4ccncc4)ncnc32)c1`, the inhibition in experiment [1] is 4.33%; in experiment [2] it was 6.01%; in [3], 16.1%; in experiment [4], 4.49%; in experiment [5] it was 11.9%; in experiment [6], 5.19%. The inhibition stood at 6.6% in experiment [7]; 2.59% in [8]; 9.15% in experiment [9]; 2.26% in [10]; 7.87% in experiment [11]; 16.1% in experiment [12]. The inhibition in experiment [13] was 54.6%; in experiment [14], 11.2%; in experiment [15] it was 52.5%; in experiment [16], 18.6%; in experiment [17], 60.1%; in experiment [18], 0.07%. The inhibition in experiment [19] is 2.43%; in experiment [20], 4.53%.

`NS(=O)(=O)c1ccc(N/C=C2\C(=O)Nc3ccc4ncsc4c32)cc1`: the inhibition worked out at 59.9% in experiment [1]; 9.85% in [2]; 47.5% in [3]; 4.72% in experiment [4]; 18.4% in experiment [5]; 3.8% in [6]. Also, the inhibition was 10.2% in experiment [7]; 21.1% in experiment [8]; 59.9% in experiment [9]; 14.4% in experiment [10]; 42.8% in experiment [11]; 59.2% in experiment [12]. In addition, the inhibition in [13] turned out to be 69.1%; in experiment [14], 17.6%; in experiment [15], 53.1%; in experiment [16] it was 33%; in [17] it was 62.4%; in experiment [18], 0.05%. The inhibition in experiment [19] came to 0.92%; in [20] it was 2.56%.
